Results on 40 molecules are retold here after PubChem BioAssay (Tox21).

Molecules are shown by their SMILES. Values without a mark were called inactive. Inconclusive results are not listed. Entries that show only a call come without a potency. Calls of active or inactive are those of the source. Calls come from the whole dose curve.
Potency is the fitted concentration of half-maximal effect.

Chain of Acetylcholinesterase (Homo sapiens) (P22303 whole entry, looked up): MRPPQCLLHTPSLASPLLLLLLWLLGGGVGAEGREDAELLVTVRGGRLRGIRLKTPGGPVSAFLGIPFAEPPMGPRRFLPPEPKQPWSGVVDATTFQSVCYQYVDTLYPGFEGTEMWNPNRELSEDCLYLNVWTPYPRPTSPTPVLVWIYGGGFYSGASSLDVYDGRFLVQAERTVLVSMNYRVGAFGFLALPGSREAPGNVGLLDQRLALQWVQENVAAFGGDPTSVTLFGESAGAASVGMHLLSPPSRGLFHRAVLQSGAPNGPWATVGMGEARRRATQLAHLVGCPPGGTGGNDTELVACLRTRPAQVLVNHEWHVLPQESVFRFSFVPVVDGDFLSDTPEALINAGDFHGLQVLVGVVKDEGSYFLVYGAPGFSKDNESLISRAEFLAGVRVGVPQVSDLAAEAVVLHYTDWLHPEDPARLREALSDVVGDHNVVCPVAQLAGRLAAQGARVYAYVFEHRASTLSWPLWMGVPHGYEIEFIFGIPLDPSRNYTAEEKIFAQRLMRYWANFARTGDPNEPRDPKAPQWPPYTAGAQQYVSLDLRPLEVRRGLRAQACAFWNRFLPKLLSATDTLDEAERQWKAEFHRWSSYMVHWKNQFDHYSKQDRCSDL

The first assay concerns the target Acetylcholinesterase (Homo sapiens) (UniProt P22303). The experiment in a line: Acetylcholinesterase (AChE) small molecule antagonists: enzyme-based qHTS assay (AID 1347397). Note: nearly all actives have a fitted effect of over 55% in size. Conditions: Potency: AChE enzyme activity inhibition; outcome: AChE enzyme activity inhibition; series mostly up to 115 µM. The method, boiled down:
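Compound or DMSO vehicle was pin-transferred onto recombinant human AChE (50 mU/mL as dispensed) and left 30 min at room temperature. Acetylthiocholine with DTNB then started the reaction, read colorimetrically 10 min later.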
A general note: In qHTS, concentration-response curves come from the screen itself.
Turning to `CC(C)c1nc(CN(C)C(=O)N[C@H](C(=O)N[C@@H](Cc2ccccc2)C[C@H](O)[C@H](Cc2ccccc2)NC(=O)OCc2cncs2)C(C)C)cs1`, the Potency entry was “inactive”.

Regarding `Cc1cccc(C)c1NC(=O)CN1CCN(CCCC(c2ccc(F)cc2)c2ccc(F)cc2)CC1`, the Potency result is “inactive”.

On to `CC(C)Oc1ccccc1O`, for which the Potency entry is “inactive”.

Regarding `c1ccc(Nc2cccc3ccccc23)cc1`, the Potency entry is “inactive”.

Regarding `c1ccc(OCCOc2ccccc2)cc1`, the Potency entry is “inactive”.

Regarding `CCOC(=O)c1ccc(OCCN2C[C@H](O)[C@@H](O)[C@H](O)[C@H]2CO)cc1`, the Potency result is “inactive”.

On to `CCCc1nc(C)c2c(=O)[nH]c(-c3cc(S(=O)(=O)N4CCN(CC)CC4)ccc3OCC)nn12`, for which the Potency entry was “inactive”.

Consider `C[C@]12C=CC(=O)C=C1CC[C@H]1[C@@H]3C[C@@H](O)[C@](O)(C(=O)CO)[C@@]3(C)C[C@H](O)[C@@]12F`, for which the Potency entry is “inactive”.

On to `Cc1cc(O)c(C(C)(C)C)cc1Sc1cc(C(C)(C)C)c(O)cc1C`, for which the Potency was 28.2 µM (active).

With `NCCOCCN`, the Potency entry is “inactive”.

In the case of `CCCCN(CCO)CCCC`, the Potency entry was “inactive”.

For `O=C(O)c1ccccc1Nc1cc(Cl)ccc1C(=O)O`, the activity change, negative = inhibition is 2.19% [at 23.6 µM].

As for `COCCOC(=O)C1=C(C)NC(C)=C(C(=O)OC(C)C)C1c1cccc([N+](=O)[O-])c1` (stereo not given), the Potency entry is “inactive”.

`OC[C@H]1O[C@H](O[C@]2(CCl)O[C@H](CCl)[C@@H](O)[C@@H]2O)[C@H](O)[C@@H](O)[C@H]1Cl`: the Potency entry was “inactive”.

Turning to `CC(=O)OCCN(CCOC(C)=O)c1ccc(N=Nc2ccc([N+](=O)[O-])cc2C#N)cc1`, the Potency result is “inactive”.

As for `O=S(=O)(O)c1cc(Cl)c(Cl)cc1Cl`, the Potency result was “inactive”.

As for `CCCCN(CCCC)CCCCCCN(CCCC)CCCC`, the Potency entry was “inactive”.

For the molecule `CC(O)c1ccccc1` (stereo not given), the Potency entry is “inactive”.

For `CO[Si](CCCNCCN)(OC)OC`, the Potency entry was “inactive”.

Regarding `C=C1c2cccc(O)c2C(O)=C2C(=O)[C@]3(O)C(O)=C(C(N)=O)C(=O)[C@@H](N(C)C)[C@@H]3[C@@H](O)[C@H]12`, the Potency entry is “inactive”.

In the case of `O=c1cc[nH]c(=O)[nH]1`, the Potency entry was “inactive”.

For `CC[C@H](c1ccc(O)cc1)[C@@H](CC)c1ccc(O)cc1`, the Potency result was “inactive”.

With `Cc1ccc(C(C)(C)O)cc1`, the Potency entry is “inactive”.

Regarding `Cc1cc(O)c(C(C)C)cc1Cl`, the Potency result is “inactive”.

Consider `CCCCCCCCCCCSCC(=O)O`, for which the Potency entry was “inactive”.

For the molecule `CS(C)(=O)=O`, the Potency entry was “inactive”.

With `C/C=C/C(=O)CCCC`, the Potency entry was “inactive”.

Take `CCCCCC(CC)OC(=O)CCCOc1ccc(Cl)cc1Cl` (stereo not given): the Potency result is “inactive”.

Consider `C=CC/C=C/C`, for which the Potency entry is “inactive”.

Take `CCOC(=O)c1ccc(I)cc1`: the Potency result was “inactive”.

As to `CCC1OCC(COc2ccc(Oc3ccccc3)cc2)O1` (stereo not given), the Potency result is “inactive”.

As for `N#CCC(=O)O`, the Potency entry is “inactive”.

Regarding `CC(C)OC(=O)C(C)(C)Oc1ccc(C(=O)c2ccc(Cl)cc2)cc1`, the Potency result was “inactive”.

As to `O=P(c1ccccc1)(c1ccccc1)c1ccccc1`, the Potency entry was “inactive”.

`O=C(O)CNC(=O)c1ccc(CO)o1`: the Potency entry was “inactive”.

In the case of `CCN=C1C=CC(=C(c2ccc(N(CC)CC)cc2)c2ccc(N(CC)CC)cc2)c2ccccc21`, the Potency is 19.9 µM (active).

As for `COCC(C)N` (stereo not given), the Potency entry is “inactive”.

On to `COc1ccc(C2CNC(=O)C2)cc1OC1CCCC1` (stereo not given), for which the Potency entry is “inactive”.

For `CCOC(=O)COc1ccc2c(C)c(CCN(CC)CC)c(=O)oc2c1Cl`, the Potency is 15.5 µM (active).

`O=C(O)CCSSCCC(=O)O`: the Potency result was “inactive”.

The target is the same in a further assay. The experiment in a line: Acetylcholinesterase (AChE) small molecule antagonists: fluorescence cell-based qHTS assay (AID 1347398). Note: nearly all actives have a fitted effect of over 50% in size. The note with it: SH-SY5Y cells; Potency: AChE activity; outcome: AChE activity; series mostly up to 115 µM. In outline: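 Using neuroblastoma SH-SY5Y cells as the enzyme source, test chemicals are preincubated 30 min at 37 C; AChE-driven acetylthiocholine cleavage is then quantified by thiocholine-dependent Thiolite Green fluorescence after 40 min at room temperature.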
Turning to `CC(C)c1nc(CN(C)C(=O)N[C@H](C(=O)N[C@@H](Cc2ccccc2)C[C@H](O)[C@H](Cc2ccccc2)NC(=O)OCc2cncs2)C(C)C)cs1`, the Potency result is “inactive”.

Take `Cc1cccc(C)c1NC(=O)CN1CCN(CCCC(c2ccc(F)cc2)c2ccc(F)cc2)CC1`: the Potency entry is “inactive”.

For the molecule `CC(C)Oc1ccccc1O`, the Potency entry was “inactive”.

Consider `c1ccc(Nc2cccc3ccccc23)cc1`, for which the Potency entry is “inactive”.

For the molecule `c1ccc(OCCOc2ccccc2)cc1`, the Potency result was “inactive”.

As to `CCOC(=O)c1ccc(OCCN2C[C@H](O)[C@@H](O)[C@H](O)[C@H]2CO)cc1`, the Potency result was “inactive”.

`CCCc1nc(C)c2c(=O)[nH]c(-c3cc(S(=O)(=O)N4CCN(CC)CC4)ccc3OCC)nn12`: the Potency result is “inactive”.

Regarding `C[C@]12C=CC(=O)C=C1CC[C@H]1[C@@H]3C[C@@H](O)[C@](O)(C(=O)CO)[C@@]3(C)C[C@H](O)[C@@]12F`, the Potency result is “inactive”.

As for `Cc1cc(O)c(C(C)(C)C)cc1Sc1cc(C(C)(C)C)c(O)cc1C`, the Potency result was “inactive”.

For the molecule `NCCOCCN`, the Potency entry is “inactive”.

For the molecule `CCCCN(CCO)CCCC`, the Potency result is “inactive”.

As to `O=C(O)c1ccccc1Nc1cc(Cl)ccc1C(=O)O`, the activity change, negative = inhibition is 2.35% [at 23.8 µM].

As for `COCCOC(=O)C1=C(C)NC(C)=C(C(=O)OC(C)C)C1c1cccc([N+](=O)[O-])c1` (stereo not given), the Potency entry was “inactive”.

Consider `OC[C@H]1O[C@H](O[C@]2(CCl)O[C@H](CCl)[C@@H](O)[C@@H]2O)[C@H](O)[C@@H](O)[C@H]1Cl`, for which the Potency result was “inactive”.

With `CC(=O)OCCN(CCOC(C)=O)c1ccc(N=Nc2ccc([N+](=O)[O-])cc2C#N)cc1`, the Potency entry is “inactive”.

With `O=S(=O)(O)c1cc(Cl)c(Cl)cc1Cl`, the Potency result is “inactive”.

Consider `CCCCN(CCCC)CCCCCCN(CCCC)CCCC`, for which the Potency entry was “inactive”.

In the case of `CC(O)c1ccccc1` (stereo not given), the Potency entry was “inactive”.

Consider `CO[Si](CCCNCCN)(OC)OC`, for which the Potency entry was “inactive”.

Regarding `C=C1c2cccc(O)c2C(O)=C2C(=O)[C@]3(O)C(O)=C(C(N)=O)C(=O)[C@@H](N(C)C)[C@@H]3[C@@H](O)[C@H]12`, the Potency entry is “inactive”.

With `O=c1cc[nH]c(=O)[nH]1`, the Potency result is “inactive”.

Consider `CC[C@H](c1ccc(O)cc1)[C@@H](CC)c1ccc(O)cc1`, for which the Potency result is “inactive”.

With `Cc1ccc(C(C)(C)O)cc1`, the Potency result is “inactive”.

Regarding `Cc1cc(O)c(C(C)C)cc1Cl`, the Potency result was “inactive”.

Consider `CCCCCCCCCCCSCC(=O)O`, for which the Potency result was “inactive”.

As to `CS(C)(=O)=O`, the Potency result is “inactive”.

Regarding `C/C=C/C(=O)CCCC`, the Potency result is “inactive”.

Consider `CCCCCC(CC)OC(=O)CCCOc1ccc(Cl)cc1Cl` (stereo not given), for which the Potency result was “inactive”.

For the molecule `C=CC/C=C/C`, the Potency entry is “inactive”.

In the case of `CCOC(=O)c1ccc(I)cc1`, the Potency result is “inactive”.

For the molecule `CCC1OCC(COc2ccc(Oc3ccccc3)cc2)O1` (stereo not given), the Potency result was “inactive”.

As for `N#CCC(=O)O`, the Potency result is “inactive”.

Turning to `CC(C)OC(=O)C(C)(C)Oc1ccc(C(=O)c2ccc(Cl)cc2)cc1`, the Potency entry was “inactive”.

As to `O=P(c1ccccc1)(c1ccccc1)c1ccccc1`, the Potency entry is “inactive”.

Regarding `O=C(O)CNC(=O)c1ccc(CO)o1`, the Potency entry is “inactive”.

For the molecule `CCN=C1C=CC(=C(c2ccc(N(CC)CC)cc2)c2ccc(N(CC)CC)cc2)c2ccccc21`, the Potency is 39.7 µM (active).

In the case of `COCC(C)N` (stereo not given), the Potency result is “inactive”.

With `COc1ccc(C2CNC(=O)C2)cc1OC1CCCC1` (stereo not given), the Potency entry was “inactive”.

As for `CCOC(=O)COc1ccc2c(C)c(CCN(CC)CC)c(=O)oc2c1Cl`, the Potency is 6.92 µM (active).

For the molecule `O=C(O)CCSSCCC(=O)O`, the Potency result is “inactive”.
